Laboratory results: PubChem BioAssay AID651642 (Sanford-Burnham Center for Chemical Genomics, 2012)
Unmarked numbers belong to inactive results. Active and inactive are the calls of the source.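 How the source made its calls: active means average half-effect concentration of 10 µM or less in every one of the four cell panels; inactive means the rest.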

Tested on: HL-1
Test: protection of cardiomyocytes from stress damage, SAR follow-up, cell-based, panel, H9c2 and HL-1, H2O2, 2-deoxyglucose, ATP luminescence (AID 651642);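 further: plate controls were H2O2 plus DMSO for no effect and cells kept without H2O2 for full effect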
Conditions: H9c2/HL-1 cardiomyocyte H2O2 oxidative damage, mean of runs; activity: with H2O2, at 0.154 µM; outcome: with H2O2

SMILES	activity
CCOC(=O)c1cccc(NC(=O)CNC(=O)c2cc(-c3cc(OC)c(OC)c(OC)c3)nc3ccc(OC)cc23)c1	-3.33% (active)
COc1cc(-c2cc(C(=O)NCC(=O)Nc3cccc(C(C)=O)c3)c3cc(F)ccc3n2)cc(OC)c1OC	-0.68% (active)
COc1cc(-c2cc(C(=O)Nc3cccc(C#N)c3)c3ccccc3n2)cc(OC)c1OC	0.75%
COc1cc(-c2cc(C(=O)NCC(=O)Nc3ccc(C(C)=O)cc3)c3cc(F)ccc3n2)cc(OC)c1OC	1.92% (active)
COc1ccc2c(c1OC)C(=O)N1c3ccccc3C(=O)N(Cc3cccc(Cl)c3Cl)C21 (configuration not stated)	4.4%
COC(=O)CNC(=O)c1cc(-c2cc(OC)c(OC)c(OC)c2)nc2ccccc12	-2.8%
COc1cc(-c2cc(C(=O)NCC(=O)Nc3cccc(C(C)=O)c3)c3cccc(Cl)c3n2)cc(OC)c1OC	8.31%
COc1ccc2c(c1OC)C(=O)N1c3ccccc3C(=O)N(Cc3ccccc3Cl)C21 (configuration not stated)	2.73%
CCNC(=O)c1cccc(NC(=O)c2cc(-c3cc(OC)c(OC)c(OC)c3)nc3ccccc23)c1	-0.0361% (active)
COc1ccc2c(c1OC)C(=O)N1c3ccccc3C(=O)N(Cc3ccc(F)cc3)C21 (configuration not stated)	-2.95%
COc1cc(-c2cc(C(=O)Nc3cccc(C(N)=O)c3)c3ccccc3n2)cc(OC)c1OC	-0.415% (active)
COc1cccc(CNC(=O)CNC(=O)c2cc(-c3cc(OC)c(OC)c(OC)c3)nc3ccccc23)c1	-2.04%
CCOC(=O)c1cccc(NC(=O)CNC(=O)c2cc(-c3cc(OC)c(OC)c(OC)c3)nc3ccc(C)cc23)c1	-1.48% (active)
COc1ccc(NC(=O)CNC(=O)c2cc(-c3cc(OC)c(OC)c(OC)c3)nc3ccccc23)cc1	3.9% (active)
COc1ccc2c(c1OC)C(=O)N1c3ccccc3C(=O)N(Cc3ccc(C)cc3C)C21 (configuration not stated)	-0.945%
COc1cc(-c2cc(C(=O)Nc3cccc(C(=O)NC4CC4)c3)c3ccccc3n2)cc(OC)c1OC	-0.15% (active)

SMILES	activity
CCOC(=O)c1cccc(NC(=O)c2cc(-c3cc(OC)c(OC)c(OC)c3)nc3ccc(Br)cc23)c1	0.456%
COc1cc(-c2cc(C(=O)NCC(=O)Nc3cccc(C(C)=O)c3)c3cc(C)ccc3n2)cc(OC)c1OC	0.0397%
COc1ccc2c(c1OC)C(=O)N1c3ccccc3C(=O)N(Cc3ccccc3)C21 (configuration not stated)	-5.45%
COc1ccc2c(c1OC)C(=O)N1c3ccccc3C(=O)N(Cc3cccc(Br)c3)C21 (configuration not stated)	0.759%
COc1cc(-c2cc(C(=O)NCC(=O)Nc3cccc(C(C)=O)c3)c3ccccc3n2)cc(OC)c1OC	-2.38% (active)
COc1cc(-c2cc(C(=O)NCC(=O)Nc3ccc(C(C)=O)cc3)c3ccccc3n2)cc(OC)c1OC	0.684%
COc1ccc2c(c1OC)C(=O)N1c3ccccc3C(=O)N(Cc3ccccn3)C21 (configuration not stated)	1.21%
COc1ccc2c(c1OC)C(=O)N1c3ccccc3C(=O)N(Cc3ccccc3Br)C21 (configuration not stated)	-0.68%
COc1ccc2c(c1OC)C(=O)N1c3ccccc3C(=O)N(Cc3ccccc3F)C21 (configuration not stated)	4.24%
COc1cc(-c2cc(C(=O)Nc3cccc(C(C)=O)c3)c3ccccc3n2)cc(OC)c1OC	-1.02% (active)
COc1cc(-c2cc(C(=O)Nc3cccc(C(=O)Nc4ccccc4)c3)c3ccccc3n2)cc(OC)c1OC	-3.29%
COc1cc(-c2cc(C(=O)Nc3cccc(C(=O)NCc4ccccc4)c3)c3ccccc3n2)cc(OC)c1OC	1.48% (active)
COc1cc(-c2cc(C(=O)NCC(=O)O)c3ccccc3n2)cc(OC)c1OC	-0.263%
CCOC(=O)c1cccc(NC(=O)c2cc(-c3cc(OC)c(OC)c(OC)c3)nc3ccc(F)cc23)c1	5.11% (active)
CCOC(=O)c1cccc(NC(=O)CNC(=O)c2cc(-c3cc(OC)c(OC)c(OC)c3)nc3c(Cl)cccc23)c1	-2.82%
COc1cc(-c2cc(C(=O)Nc3cccc(C(C)=O)c3)c3cc(Br)ccc3n2)cc(OC)c1OC	1.55%
